Data taken from PubChem BioAssay AID1159580 (chemical genetic matrix, 2015).
Out of some 5,500 compounds screened, about 2,000 (36%) were called active. Roughly 18% stayed inconclusive and do not appear here. Rule as the data show it: active = normalized growth mostly below about 0.91 (no sharp cut-off); inconclusive = no clear call, values can overlap the other calls; inactive = mostly above about 0.92. This is one part of the list.

Assay: chemical genetic growth profiling, strain panel (AID 1159580);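 also: tested at 20 µM; growth read once vehicle control cultures reached saturation at 30 °C; 1 = growth at the plate median or of vehicle wells; lower values mean less growth of the strain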
Conditions: S. cerevisiae deletion strains, growth OD

Measured: normalized growth

N#Cc1c(Cl)c(Cl)c(Cl)c(Cl)c1C#N
active: locus YAR019C, strain CDC15, hits give low values 0.625 | locus YBL105C, strain PKC1, hits give low values 0.734 | locus YBR135W, strain CKS1, hits give low values 0.721 | locus YBR136W, strain MEC1, hits give low values 0.716 | locus YBR160W, strain CDC28, hits give low values 0.726 | locus YDL017W, strain CDC7, hits give low values 0.722 | locus YDL028C, strain MPS1, hits give low values 0.488 | locus YDL101C, strain DUN1, hits give low values 0.789 | locus YDL108W, strain KIN28, hits give low values 0.707 | locus YDL132W, strain cdc53, hits give low values 0.588 | locus YDL214C, strain PRR2, hits give low values 0.392 | locus YDR052C, strain DBF4, hits give low values 0.77 | locus YDR054C, strain cdc34, hits give low values 0.235 | locus YDR226W, strain ADK1, hits give low values 0.693 | locus YDR477W, strain SNF1, hits give low values 0.283 | locus YER123W, strain YCK3, hits give low values 0.169 | locus YER133W, strain GLC7, hits give low values 0.227 | locus YFL009W, strain cdc4, hits give low values 0.685 | locus YFL029C, strain CAK1, hits give low values 0.639 | locus YFR003C, strain YPI1, hits give low values 0.634 | locus YFR019W, strain FAB1, hits give low values 0.315 | locus YFR028C, strain CDC14, hits give low values 0.66 | locus YGR040W, strain KSS1, hits give low values 0.352 | locus YGR052W, strain FMP48, hits give low values 0.382 | locus YGR092W, strain DBF2, hits give low values 0.135 | locus YHR030C, strain SLT2, hits give low values 0.23 | locus YHR079C, strain IRE1, hits give low values 0.17 | locus YHR082C, strain KSP1, hits give low values 0.412 | locus YHR205W, strain SCH9, hits give low values 0.071 | locus YIL147C, strain SLN1, hits give low values 0.555 | locus YJL095W, strain BCK1, hits give low values 0.284 | locus YJL157C, strain FAR1, hits give low values 0.318 | locus YJR016C, strain ILV3, hits give low values 0.587 | locus YJR066W, strain TOR1 (second series), hits give low values 0.459 | locus YJR066W, strain TOR1, hits give low values 0.376 | locus YKL048C, strain ELM1, hits give low values 0.282 | locus YKL067W, strain YNK1, hits give low values 0.359 | locus YKL101W, strain HSL1, hits give low values 0.346 | locus YKL193C, strain SDS22, hits give low values 0.66 | locus YKL203C, strain TOR2, hits give low values 0.37 | locus YLR113W, strain HOG1, hits give low values 0.302 | locus YLR133W, strain CKI1, hits give low values 0.238 | locus YLR403W, strain SFP1, hits give low values 0.109 | locus YML070W, strain DAK1, hits give low values 0.291 | locus YMR001C, strain CDC5, hits give low values 0.673 | locus YMR205C, strain PFK2 (second series), hits give low values 0.159 | locus YMR277W, strain FCP1, hits give low values 0.594 | locus YNL006W, strain LST8, hits give low values 0.574 | locus YNL020C, strain ARK1, hits give low values 0.191 | locus YNL161W, strain CBK1, hits give low values 0.704 | locus YNL183C, strain NPR1, hits give low values 0.241 | locus YNL207W, strain RIO2, hits give low values 0.666 | locus YNL222W, strain SSU72, hits give low values 0.653 | locus YNL307C, strain MCK1 (second series), hits give low values 0.162 | locus YOL078W, strain AVO1, hits give low values 0.652 | locus YOL136C, strain PFK27, hits give low values 0.26 | locus YOR061W, strain CKA2, hits give low values 0.141 | locus YOR119C, strain RIO1, hits give low values 0.37 | locus YOR231W, strain MKK1, hits give low values 0.285 | locus YOR329C, strain SCD5, hits give low values 0.701 | locus YPL031C, strain PHO85, hits give low values 0.219 | locus YPL153C, strain RAD53, hits give low values 0.158 | locus YPL204W, strain HRR25, hits give low values 0.214 | locus YPL209C, strain IPL1, hits give low values 0.711 | locus YPL256C, strain CLN2, hits give low values 0.492 | locus YPR025C, strain CCL1, hits give low values 0.728 | locus YPR106W, strain ISR1, hits give low values 0.851 | locus YPR111W, strain DBF20, hits give low values 0.756 | strain NNK1, hits give low values 0.747 | strain TSCII, hits give low values 0.661
